{"source": "PubChem BioAssay", "key": {"[1]": {"molecular_target": "Photoreceptor-specific nuclear receptor (Homo sapiens) (UniProt Q9Y5X4)", "sequence (Q9Y5X4 whole entry, looked up)": "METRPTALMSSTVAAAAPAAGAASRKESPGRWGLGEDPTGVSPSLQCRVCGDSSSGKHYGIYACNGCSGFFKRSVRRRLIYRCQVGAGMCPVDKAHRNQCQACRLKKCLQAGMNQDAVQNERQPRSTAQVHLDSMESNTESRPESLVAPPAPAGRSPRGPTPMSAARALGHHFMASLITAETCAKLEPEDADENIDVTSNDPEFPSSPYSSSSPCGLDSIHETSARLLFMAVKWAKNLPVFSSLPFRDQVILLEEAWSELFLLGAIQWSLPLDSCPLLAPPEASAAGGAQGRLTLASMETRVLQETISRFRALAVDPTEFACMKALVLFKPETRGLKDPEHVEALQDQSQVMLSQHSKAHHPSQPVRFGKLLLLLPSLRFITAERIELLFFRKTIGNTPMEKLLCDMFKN", "assay": "NR2E3 agonist confirmation in cells, cell-based, luminescence, CHO-S two-hybrid (AID 624378;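 active means average inhibition above a cutoff equal to the mean inhibition of all tested compounds plus one SD, cut at about 70% in these data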;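 further: 0% = DMSO in NR2E3 cells and 100% = DMSO in cells lacking NR2E3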)", "settings": "CHO-S mammalian two-hybrid NR2E3-NCOR, luciferase luminescence; at 3.98 µM; active compounds read high"}, "[2]": {"assay": "GAL4-VP16 reporter modulators, confirmation, counter-screen for NR2E3 agonist project, cell-based, luminescence, CHO-S, high throughput (AID 624379);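 further: 0% = DMSO with VP16-transfected cells and 100% = DMSO with cells lacking VP16; higher means less reporter light so more repression of VP16 activity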", "settings": "CHO-S GAL4-VP16 luciferase reporter, at 3.98 µM, active compounds read high"}, "[3]": {"molecular_target": "Receptor-interacting serine/threonine-protein kinase 2 (Homo sapiens) (UniProt O43353)", "sequence (O43353 whole entry, looked up)": "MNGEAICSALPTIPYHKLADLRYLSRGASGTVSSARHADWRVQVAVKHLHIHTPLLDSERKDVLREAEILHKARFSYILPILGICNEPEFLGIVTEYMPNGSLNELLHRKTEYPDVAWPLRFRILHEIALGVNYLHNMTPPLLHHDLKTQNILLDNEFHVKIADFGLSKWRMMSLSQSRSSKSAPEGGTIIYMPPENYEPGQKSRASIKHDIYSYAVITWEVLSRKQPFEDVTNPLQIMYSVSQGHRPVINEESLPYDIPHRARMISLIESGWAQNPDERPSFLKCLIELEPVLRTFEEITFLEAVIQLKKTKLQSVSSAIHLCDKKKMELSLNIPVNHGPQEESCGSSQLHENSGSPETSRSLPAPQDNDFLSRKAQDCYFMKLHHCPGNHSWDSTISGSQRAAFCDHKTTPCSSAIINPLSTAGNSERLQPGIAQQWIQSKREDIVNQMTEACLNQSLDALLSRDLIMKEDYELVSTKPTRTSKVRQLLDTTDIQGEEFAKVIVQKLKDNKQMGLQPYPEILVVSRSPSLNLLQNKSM", "assay": "NOD2-RIPK2 binding disruptors, retest, confirmation, fluorescence, CHO cells, BLA complementation, triplicate (AID 624370;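 active means mean inhibition across replicates above a set limit taken from the earlier primary screen, cut at about 21% in these data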;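 further: 0% = DMSO-only wells and the high end = clavulanate BLA-blocked wells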)", "settings": "CCF4 FRET, at 4.98 µM, active compounds read high"}, "[4]": {"assay": "beta-lactamase reporter inhibitors in CHO cells, confirmation, artefact control for NOD2-RIPK2 interaction inhibitor project, cell-based, CHO-K1 CMV-bla, CCF4 FRET, fluorescence (AID 624371;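 active means mean inhibition above the low-control mean inhibition plus three low-control SD, cut at about 11% in these data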;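 further: 0% = DMSO only wells and 100% = clavulanate high control wells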)", "settings": "CCF4 FRET ratio, counterscreen, at 4.98 µM, active compounds read high"}, "[5]": {"system": "transactivating tegument protein VP16 (Human herpesvirus 1)", "assay": "VP16 transactivation reporter inhibitors, counter-screen for SRC2 inhibitor project, cell-based, luminescence, single concentration (AID 652007; in the data active means inhibition above about 36%)", "settings": "cell-based VP16 transactivation luciferase reporter, at 8.9 µM, active compounds read high"}, "[6]": {"molecular_target": "Nuclear receptor coactivator 2 (Homo sapiens) (UniProt Q15596)", "sequence (Q15596 whole entry, looked up, the tested form may be a part)": "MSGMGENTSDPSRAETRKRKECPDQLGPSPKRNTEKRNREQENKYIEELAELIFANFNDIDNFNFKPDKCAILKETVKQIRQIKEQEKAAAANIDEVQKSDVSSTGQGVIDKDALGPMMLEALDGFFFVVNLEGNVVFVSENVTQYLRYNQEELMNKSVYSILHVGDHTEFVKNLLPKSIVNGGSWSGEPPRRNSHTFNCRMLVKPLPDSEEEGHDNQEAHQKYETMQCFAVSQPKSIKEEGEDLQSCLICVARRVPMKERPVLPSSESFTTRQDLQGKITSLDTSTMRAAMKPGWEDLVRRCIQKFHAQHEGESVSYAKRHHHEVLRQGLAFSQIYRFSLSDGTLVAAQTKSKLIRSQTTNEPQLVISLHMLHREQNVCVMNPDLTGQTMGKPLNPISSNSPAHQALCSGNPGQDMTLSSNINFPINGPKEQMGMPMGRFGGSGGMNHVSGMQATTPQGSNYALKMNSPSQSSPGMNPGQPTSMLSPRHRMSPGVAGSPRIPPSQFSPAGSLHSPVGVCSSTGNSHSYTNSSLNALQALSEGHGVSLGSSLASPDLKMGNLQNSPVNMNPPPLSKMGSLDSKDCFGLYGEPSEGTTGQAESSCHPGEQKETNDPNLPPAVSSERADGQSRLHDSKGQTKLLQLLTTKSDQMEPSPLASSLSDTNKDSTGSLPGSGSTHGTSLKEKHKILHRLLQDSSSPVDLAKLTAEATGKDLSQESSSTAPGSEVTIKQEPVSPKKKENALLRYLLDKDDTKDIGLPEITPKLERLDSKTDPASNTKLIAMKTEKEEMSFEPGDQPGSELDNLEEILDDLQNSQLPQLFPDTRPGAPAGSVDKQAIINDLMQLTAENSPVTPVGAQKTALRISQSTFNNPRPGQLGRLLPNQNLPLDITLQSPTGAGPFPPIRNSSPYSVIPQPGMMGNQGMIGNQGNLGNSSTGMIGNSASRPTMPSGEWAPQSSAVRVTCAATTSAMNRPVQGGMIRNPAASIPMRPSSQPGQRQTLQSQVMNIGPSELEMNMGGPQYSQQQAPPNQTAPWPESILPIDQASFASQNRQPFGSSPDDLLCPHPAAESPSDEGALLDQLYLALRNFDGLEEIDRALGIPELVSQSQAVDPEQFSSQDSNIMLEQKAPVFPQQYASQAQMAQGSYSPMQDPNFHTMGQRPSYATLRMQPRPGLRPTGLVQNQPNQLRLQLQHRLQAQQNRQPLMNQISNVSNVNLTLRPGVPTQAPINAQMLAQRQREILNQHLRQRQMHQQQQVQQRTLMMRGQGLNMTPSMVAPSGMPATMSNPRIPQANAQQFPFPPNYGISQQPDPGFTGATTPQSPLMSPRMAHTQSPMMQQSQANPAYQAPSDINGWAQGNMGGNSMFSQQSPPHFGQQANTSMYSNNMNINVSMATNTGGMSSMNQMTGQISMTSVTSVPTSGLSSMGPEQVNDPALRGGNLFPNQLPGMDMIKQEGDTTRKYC", "assay": "SRC2 coactivator transcriptional activity inhibitors, confirmation, cell-based, luminescence, HEK293, triplicate (AID 652008;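 active means mean inhibition above 46.5%, the solvent-only control mean plus 3 SD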;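 further: 0% = DMSO-treated cells and 100% = Gossypol at 36 µM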)", "settings": "HEK293 GAL4-SRC2 luciferase reporter, at 8.9 µM, active compounds read high"}, "[7]": {"molecular_target": "Galanin receptor type 2 (Homo sapiens) (UniProt O43603)", "sequence (O43603 whole entry, looked up)": "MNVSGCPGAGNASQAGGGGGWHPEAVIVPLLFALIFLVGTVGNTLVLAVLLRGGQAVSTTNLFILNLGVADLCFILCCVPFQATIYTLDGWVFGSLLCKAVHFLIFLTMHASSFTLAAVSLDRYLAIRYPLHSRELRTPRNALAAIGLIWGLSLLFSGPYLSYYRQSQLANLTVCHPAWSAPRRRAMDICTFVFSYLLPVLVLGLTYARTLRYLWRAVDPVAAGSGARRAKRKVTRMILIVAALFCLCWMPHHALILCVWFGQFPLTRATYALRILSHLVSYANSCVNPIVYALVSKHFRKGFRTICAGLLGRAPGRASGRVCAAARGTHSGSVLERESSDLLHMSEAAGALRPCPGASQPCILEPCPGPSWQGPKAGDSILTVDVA", "assay": "GALR2 antagonists, retest of hits, confirmation, cell-based (AID 866; in the data active means inhibition above about 27%;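 further: cells stimulated with galanin at about its EC80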)", "settings": "GALR2-expressing cells, antagonist mode, at 4 µM, active compounds read high"}, "[8]": {"assay": "inhibitors of NFAT-driven beta-lactamase reporter, confirmation, counter-screen for GALR2 antagonist project, CHO NFAT-bla cells, FRET readout (AID 867;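 active means inhibition above the mean inhibition across tested compounds plus 3 SD, cut at about 27% in these data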;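 further: 0% = 500 nM thapsigargin stimulated wells and 100% = unstimulated BSA only wells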)", "settings": "thapsigargin-stimulated, at 4.2 µM, active compounds read high"}, "[9]": {"molecular_target": "(Lyso)-N-acylphosphatidylethanolamine lipase (Mus musculus) (UniProt Q8VD66)", "sequence (Q8VD66 whole entry, looked up)": "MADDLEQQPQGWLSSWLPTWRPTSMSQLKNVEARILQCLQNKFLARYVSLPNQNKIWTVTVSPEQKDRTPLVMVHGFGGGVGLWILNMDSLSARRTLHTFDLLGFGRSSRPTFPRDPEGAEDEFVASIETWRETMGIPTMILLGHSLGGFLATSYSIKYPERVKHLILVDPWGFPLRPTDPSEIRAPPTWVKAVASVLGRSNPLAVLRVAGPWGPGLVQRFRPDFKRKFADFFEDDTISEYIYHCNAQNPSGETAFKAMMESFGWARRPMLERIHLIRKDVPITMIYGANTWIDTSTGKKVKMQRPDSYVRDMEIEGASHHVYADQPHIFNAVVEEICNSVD", "assay": "ABHD4 inhibitors, retest, confirmation, biochemical, fluorescence polarization, mouse (AID 720658;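 active means mean inhibition across replicates above the hit cutoff set in the primary screen, cut at about 30% in these data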;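 further: 0% = wild-type ABHD4 with DMSO and 100% = catalytically dead S159A mutant with DMSO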)", "settings": "purified mABHD4, FP-Rh probe fluorescence polarization; at 8.92 µM; active compounds read high"}, "[10]": {"system": "DAF-12 nuclear receptor (Heterodera glycines), GAL4-LBD fusion", "assay": "H. glycines DAF-12 receptor agonists, confirmation, cell-based, luminescence, HEK293, GAL4-LBD fusion (AID 743050;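 active means mean activation over triplicate wells above the hit cutoff derived from the earlier primary screen, cut at about 11% in these data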;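 further: 0% = DMSO low control and 100% = 2 mM sodium butyrate high control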)", "settings": "HEK293 GAL4-hgDAF12 luciferase reporter, agonist mode; at 6.8 µM; active compounds read high; percent of butyrate response"}, "[11]": {"molecular_target": "Oxysterols receptor LXR-beta (Homo sapiens) (UniProt P55055)", "sequence (P55055 whole entry, looked up, the tested form may be a part)": "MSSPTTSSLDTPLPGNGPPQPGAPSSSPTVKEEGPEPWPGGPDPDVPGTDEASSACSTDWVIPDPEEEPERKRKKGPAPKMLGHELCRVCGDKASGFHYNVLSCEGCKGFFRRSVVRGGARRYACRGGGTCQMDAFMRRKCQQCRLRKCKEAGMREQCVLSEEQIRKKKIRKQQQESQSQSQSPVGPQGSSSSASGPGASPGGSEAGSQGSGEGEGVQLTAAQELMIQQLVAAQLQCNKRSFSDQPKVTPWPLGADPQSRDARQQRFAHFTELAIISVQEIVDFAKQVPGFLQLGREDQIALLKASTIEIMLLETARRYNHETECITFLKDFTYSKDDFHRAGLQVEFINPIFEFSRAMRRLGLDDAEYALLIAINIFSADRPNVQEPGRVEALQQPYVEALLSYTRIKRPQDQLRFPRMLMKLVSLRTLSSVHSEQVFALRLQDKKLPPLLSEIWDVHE", "assay": "LXR agonists, Gal4 luciferase reporter, confirmation, counter-screen for hgDAF-12 agonist project, cell-based, luminescence, HEK293, H. glycines campaign (AID 743051;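 active means mean activation of the triplicate above a set limit carried over from the primary screen, none filed active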)", "settings": "24 h, at 6.8 µM, active compounds read high"}}, "note": "Unmarked numbers belong to inactive results. This is one part of the list. Calls of active or inactive are those of the source.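 How the source made its calls, unless noted: active means mean inhibition above a cutoff equal to the average over all tested compounds plus one standard deviation (cut at about 70% in these data); inactive means the rest.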"}
{"smiles": "CCC(C)N1C(=O)S/C(=C/c2ccc(Sc3nc4ccccc4[nH]3)o2)C1=O", "note": "(configuration not stated)", "values": [{"measurement": "inhibition", "setting": "[1]", "value": "85.7% (active)"}, {"measurement": "inhibition", "setting": "[2]", "value": 69.8, "unit": "%"}]}
{"smiles": "COc1cc(NS(=O)(=O)c2ccc3ccccc3c2)c2ncccc2c1", "values": [{"measurement": "inhibition", "setting": "[3]", "value": "35.7% (active)"}, {"measurement": "inhibition", "setting": "[4]", "value": "18.9% (active)"}, {"measurement": "inhibition", "setting": "[1]", "value": -24.6, "unit": "%"}, {"measurement": "inhibition", "setting": "[2]", "value": 31.6, "unit": "%"}]}
{"smiles": "Cc1cc2nc(-c3ccc(Cl)cc3)c(Cc3cccc(F)c3)n2c(C)c1Br", "values": [{"measurement": "inhibition", "setting": "[1]", "value": 36.1, "unit": "%"}, {"measurement": "inhibition", "setting": "[2]", "value": -25.9, "unit": "%"}]}
{"smiles": "COc1ccc(CNS(=O)(=O)c2ccc(-c3cnc(C4CC4)o3)cc2)cc1", "values": [{"measurement": "inhibition", "setting": "[1]", "value": 48.2, "unit": "%"}, {"measurement": "inhibition", "setting": "[2]", "value": 55.8, "unit": "%"}]}
{"smiles": "CCCOc1ccccc1C1CC(=O)Nc2cc3c(cc21)OCO3", "note": "(configuration not stated)", "values": [{"measurement": "inhibition", "setting": "[1]", "value": 28.9, "unit": "%"}, {"measurement": "inhibition", "setting": "[2]", "value": 26.1, "unit": "%"}]}
{"smiles": "Cc1cccc2sc(N(CCCN(C)C)C(=O)CCS(=O)(=O)c3ccccc3)nc12", "values": [{"measurement": "inhibition", "setting": "[3]", "value": "25.4% (active)"}, {"measurement": "inhibition", "setting": "[4]", "value": 7, "unit": "%"}, {"measurement": "inhibition", "setting": "[5]", "value": 12, "unit": "%"}, {"measurement": "inhibition", "setting": "[6]", "value": 32.5, "unit": "%"}]}
{"smiles": "CCOc1ccc(S(=O)(=O)N2CCCCCC2)c2ccccc12", "values": [{"measurement": "inhibition", "setting": "[1]", "value": 50.4, "unit": "%"}, {"measurement": "inhibition", "setting": "[2]", "value": -4.92, "unit": "%"}]}
{"smiles": "O=C(CSc1nc(Nc2ccccc2)nc(N2CCOCC2)n1)Nc1cc(Cl)ccc1O", "values": [{"measurement": "inhibition", "setting": "[1]", "value": 31.7, "unit": "%"}, {"measurement": "inhibition", "setting": "[2]", "value": 20.4, "unit": "%"}]}
{"smiles": "CSc1ncccc1C(=O)Nc1nc2ccc(F)cc2s1", "values": [{"measurement": "inhibition", "setting": "[1]", "value": 68.5, "unit": "%"}, {"measurement": "inhibition", "setting": "[2]", "value": 25.2, "unit": "%"}]}
{"smiles": "Clc1ccc(-n2nnnc2-c2cnc(-c3ccccn3)nc2-c2cccs2)cc1", "values": [{"measurement": "inhibition", "setting": "[1]", "value": 24.1, "unit": "%"}, {"measurement": "inhibition", "setting": "[2]", "value": -8.49, "unit": "%"}]}
{"smiles": "COc1cccc(NS(=O)(=O)c2ccc(-c3coc(C)n3)cc2)c1", "values": [{"measurement": "inhibition", "setting": "[1]", "value": 10.9, "unit": "%"}, {"measurement": "inhibition", "setting": "[2]", "value": 37.3, "unit": "%"}]}
{"smiles": "N#Cc1cccc(NC(=O)COC(=O)c2ccccc2C(=O)c2ccc(Cl)c([N+](=O)[O-])c2)c1", "values": [{"measurement": "inhibition", "setting": "[7]", "value": "63.2% (active)"}, {"measurement": "inhibition", "setting": "[8]", "value": "37.4% (active)"}, {"measurement": "inhibition", "setting": "[3]", "value": "56.2% (active)"}, {"measurement": "inhibition", "setting": "[4]", "value": "11.9% (active)"}]}
{"smiles": "CN(C)C(=S)N=c1ssc(=S)n1Cc1ccco1", "values": [{"measurement": "inhibition", "setting": "[1]", "value": -16.6, "unit": "%"}, {"measurement": "inhibition", "setting": "[2]", "value": -46.1, "unit": "%"}]}
{"smiles": "OC(c1ccc(Cl)cc1)c1ncc(-c2ccc(Cl)cc2)[nH]1", "note": "(configuration not stated)", "values": [{"measurement": "inhibition", "setting": "[1]", "value": "79.4% (active)"}, {"measurement": "inhibition", "setting": "[2]", "value": 58.9, "unit": "%"}]}
{"smiles": "S=C(NCC1CCCO1)N1CCN(c2ccc(Cl)c(Cl)c2)CC1", "note": "(configuration not stated)", "values": [{"measurement": "inhibition", "setting": "[1]", "value": "89.2% (active)"}, {"measurement": "inhibition", "setting": "[2]", "value": "73.3% (active)"}]}
{"smiles": "O=C(NC1=CC(=O)c2ccccc2C1=O)c1ccccc1", "values": [{"measurement": "inhibition", "setting": "[3]", "value": "89% (active)"}, {"measurement": "inhibition", "setting": "[4]", "value": -4.54, "unit": "%"}, {"measurement": "inhibition", "setting": "[1]", "value": 6.41, "unit": "%"}, {"measurement": "inhibition", "setting": "[2]", "value": 17.1, "unit": "%"}]}
{"smiles": "O=C(c1ccc(N2CCCC2=O)cc1)N1CCN(c2ccc(C(F)(F)F)cc2[N+](=O)[O-])CC1", "values": [{"measurement": "inhibition", "setting": "[1]", "value": "93.2% (active)"}, {"measurement": "inhibition", "setting": "[2]", "value": "74.9% (active)"}]}
{"smiles": "Cc1cccc(NC(=O)c2ccc(COc3ccccc3[N+](=O)[O-])o2)n1", "values": [{"measurement": "inhibition", "setting": "[1]", "value": 10, "unit": "%"}, {"measurement": "inhibition", "setting": "[2]", "value": 26.1, "unit": "%"}]}
{"smiles": "Cc1nc(-c2ccc(F)cc2)c(CC(=O)Nc2cc(S(=O)(=O)N3CCCCC3)ccc2C)s1", "values": [{"measurement": "inhibition", "setting": "[1]", "value": 56.8, "unit": "%"}, {"measurement": "inhibition", "setting": "[2]", "value": -7.22, "unit": "%"}]}
{"smiles": "COc1ccc(C(=O)NNC(=S)NC(=O)c2ccccc2[N+](=O)[O-])cc1", "values": [{"measurement": "inhibition", "setting": "[1]", "value": 3.63, "unit": "%"}, {"measurement": "inhibition", "setting": "[2]", "value": -6.68, "unit": "%"}]}
{"smiles": "Cc1csc(NC(=S)Nc2cccc(Cl)c2)n1", "values": [{"measurement": "inhibition", "setting": "[1]", "value": -131, "unit": "%"}, {"measurement": "inhibition", "setting": "[2]", "value": -129, "unit": "%"}]}
{"smiles": "O=S(=O)(c1cccc(Cn2nnc(-c3ccc(F)cc3)n2)c1)N1CCOCC1", "values": [{"measurement": "inhibition", "setting": "[1]", "value": 34.9, "unit": "%"}, {"measurement": "inhibition", "setting": "[2]", "value": 39.4, "unit": "%"}]}
{"smiles": "COc1ccc(S(=O)(=O)NCCCCOc2ccc(Cl)cc2)cc1", "values": [{"measurement": "inhibition", "setting": "[1]", "value": "97.5% (active)"}, {"measurement": "inhibition", "setting": "[2]", "value": "86.5% (active)"}]}
{"smiles": "Cc1ccc(S(=O)(=O)N2CCN(c3ncnc4ccccc34)CC2)cc1", "values": [{"measurement": "inhibition", "setting": "[1]", "value": "94.1% (active)"}, {"measurement": "inhibition", "setting": "[2]", "value": "80.5% (active)"}]}
{"smiles": "Cc1nc2c(OCc3cccc(Cl)c3)cccn2c1N(C)CC1CC1", "values": [{"measurement": "inhibition", "setting": "[1]", "value": 1.83, "unit": "%"}, {"measurement": "inhibition", "setting": "[2]", "value": 19.3, "unit": "%"}]}
{"smiles": "C/C(=N\\NC(=S)NCc1ccccc1)c1ccc(Cl)cc1", "values": [{"measurement": "inhibition", "setting": "[1]", "value": -1.78, "unit": "%"}, {"measurement": "inhibition", "setting": "[2]", "value": -14.2, "unit": "%"}]}
{"smiles": "c1ccc(C(=NNc2nc3ccccc3s2)c2ccccn2)cc1", "values": [{"measurement": "inhibition", "setting": "[1]", "value": 22.6, "unit": "%"}, {"measurement": "inhibition", "setting": "[2]", "value": 11.6, "unit": "%"}]}
{"smiles": "COC(=O)c1ccc(NC(=O)c2ccccc2NS(=O)(=O)c2ccccc2)cc1", "values": [{"measurement": "inhibition", "setting": "[1]", "value": "77.4% (active)"}, {"measurement": "inhibition", "setting": "[2]", "value": 57.7, "unit": "%"}]}
{"smiles": "CCOC(=O)N1CCN(C(=O)c2ccc(S(=O)(=O)Nc3cccc(C(F)(F)F)c3)cc2)CC1", "values": [{"measurement": "inhibition", "setting": "[1]", "value": 65.8, "unit": "%"}, {"measurement": "inhibition", "setting": "[2]", "value": 47.3, "unit": "%"}]}
{"smiles": "O=C(O)c1ccc2c(c1)C(=O)N(c1ccc(/C=C/C(=O)c3ccccc3)cc1)C2=O", "values": [{"measurement": "inhibition", "setting": "[3]", "value": 5.5, "unit": "%"}, {"measurement": "inhibition", "setting": "[4]", "value": 0.39, "unit": "%"}, {"measurement": "inhibition", "setting": "[9]", "value": 0.6, "unit": "%"}, {"measurement": "activation", "setting": "[10]", "value": 1.47, "unit": "%"}, {"measurement": "activation", "setting": "[11]", "value": 0.05, "unit": "%"}]}
{"smiles": "COc1ccc(C(C[N+](=O)[O-])n2nc(C)cc2C)cc1", "note": "(configuration not stated)", "values": [{"measurement": "inhibition", "setting": "[3]", "value": "40.9% (active)"}, {"measurement": "inhibition", "setting": "[4]", "value": -5.9, "unit": "%"}]}
{"smiles": "CCC1(C)Cc2c(sc3[nH]c(=S)n(Cc4ccccc4)c(=O)c23)CO1", "note": "(configuration not stated)", "values": [{"measurement": "inhibition", "setting": "[1]", "value": "70.9% (active)"}, {"measurement": "inhibition", "setting": "[2]", "value": 34.4, "unit": "%"}]}
{"smiles": "CCCc1cc(=O)[nH]c(SCC(=O)Nc2sc3c(c2C#N)CCCC3)n1", "values": [{"measurement": "inhibition", "setting": "[1]", "value": 15.4, "unit": "%"}, {"measurement": "inhibition", "setting": "[2]", "value": 41.8, "unit": "%"}]}
